# Measurements as given in the OligoGym collection.
# Target: NGDN
# Experiment: pooled miR-30 sensor sort-seq; sequence = guide strand
# Details: shRNA
# Further: reference of the scale not given here.
row,Sequence,sensor-assay potency score (higher = more potent)
1,TACAGCCATCACTTGCTCCTGG,-0.0207
2,TTTTCTTCCGACCTTTCTGAGG,-1.13
3,TAATGTACTGGAACCAAGCGTG,-0.00853
4,TTCGCCGTCCTTTCTCTCGCTT,-0.269
5,TTGCTCGTTTTCGCCGTCCTTT,-1.03
6,TAGGATTCTGATCCTCATCAAG,-1.32
7,TTCTAGACGCTTCTTCTCCCGC,-0.831
8,ATATTTCTTAGACACTCCCTTC,-0.888
9,TTGCTCATCATATTGCTGGGAT,0.439
10,TGTCACTGCAGTCTTGATCAGC,-0.949
11,TTTCTCTCGCTTACTGACGCTC,-0.845
12,TTTCTGTAGGATAGGCACCAGC,-1.35

# Target: NHP2
# Experiment: as above
# Details: shRNA
row,Sequence,sensor-assay potency score (higher = more potent)
1,TTTCTTGATGCATTTGTAGAGC,-0.635
2,TTGACCAGCAGCTCCTGGTAGG,-0.886
3,TTCTGCTTCACCGCTTTCTTGA,-0.609
4,TTCTGAACCTCTTTCACCCCGC,-0.0214
5,TTTCTGAACCTCTTTCACCCCG,0.283
6,TAGACATAGGGCAAATTTCGGT,-0.754
7,TCTGCTTCTGCTTCACCGCTTT,0.228
8,TTCACCGCTTTCTTGATGCATT,-0.959
9,TTTGTAGAGCTTCCGCGTGAGG,-1.63
10,TTGACCATTATCACACAGGTGG,-0.273
11,TAGAGCTTCCGCGTGAGGCGGC,-0.484
12,TGCATTTGTAGAGCTTCCGCGT,-0.805

# Target: NKIRAS2
# Experiment: as above
# Details: shRNA
row,Sequence,sensor-assay potency score (higher = more potent)
1,TGCGTCTCGATCATCTCCGAAC,-1.51
2,TATAATAGGAACTCAGACCCAA,-0.0468
3,TCTCGATCATCTCCGAACCCAC,-1.49
4,TGTAAGTCACACTTGTTGCCAA,0.157
5,TTGCCAAGGACCACGATGGTGA,-0.541
6,TTGCGTCATCTTGCTGGCCAAG,-1.52
7,TTGTTCTTCCGGCTGAGGGGGA,-0.774
8,TTGAGCAGCTCCACACGCTGAA,-0.404
9,TTTGTCAATCTCCTTCTTGAGC,-1.29
10,TTATTGTGTCCAACCAATGCAT,-0.509
11,TATTGTGTCCAACCAATGCATC,-1.63
12,AAAGACTCTCTGCTATCTGTGC,-0.545

# Target: NKPD1
# Experiment: as above
# Details: shRNA
row,Sequence,sensor-assay potency score (higher = more potent)
1,AGGAACTGCAGCTTGGTGCGGC,-1.31
2,TTGTCGGGCACGTACTCGTAGA,-1.44
3,TTGTCGCGGAAAACGTCCCAGA,-1.15
4,TCTCGCGGTACAACAGGTCGTC,-0.615
